In PubChem BioAssay (NCI):
The panel holds about 83,000 compounds, 20% with a hit somewhere; the sample as a whole holds those more often.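 Each cell line was grown in a 96-well plate and treated with one concentration of compound for 48 hours. Values below 10 were considered active.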 A number with no mark means an inactive call. Active and inactive are the calls of the source.

Columns and labels:
Assay in all cases: NCI-60 one-dose screen, 48 h (100 = growth as untreated, 0 = no growth, -100 = all killed)
Conditions in all cases: 10 µM unless noted
[1] = system: NCI-H23 lung
[2] = system: NCI-H226 lung
[3] = system: NCI-H322M lung
[4] = system: HOP-62 NSCLC
[5] = system: NCI-H460 lung
[6] = system: HOP-92 NSCLC
[7] = system: NCI-H522 lung
[8] = system: A549/ATCC NSCLC
[9] = system: 786-0 renal
[10] = system: COLO 205 colon
[11] = system: DU-145 prostate
[12] = system: K-562 leukemia
[13] = system: MALME-3M melanoma
[14] = system: MDA-MB-231 breast
[15] = system: SF-268 CNS
[16] = system: SF-295 CNS
[17] = system: SF-539 CNS
[18] = system: UACC-257 melanoma
[19] = system: RXF 393 renal

| Structure (SMILES) | growth [1] | growth [2] | growth [3] | growth [4] | growth [5] | growth [6] | growth [7] | growth [8] | growth [9] | growth [10] | growth [11] | growth [12] | growth [13] | growth [14] | growth [15] | growth [16] | growth [17] | growth [18] | growth [19] |
| --- | --- | --- | --- | --- | --- | --- | --- | --- | --- | --- | --- | --- | --- | --- | --- | --- | --- | --- | --- |
| CC(=O)Nc1ccc(-c2cc3c(NCc4ccc(F)cc4)ncnc3s2)cc1 | 77.5% | 78.4% | 82.7% | 58% | 77.3% | 76% | 56.6% | 83.9% | 82.7% | 106% | 86.3% | 86.8% | 59.5% | 83% | 68% | 82.6% | 56.6% | 86.8% |  |
| CCOC(=O)c1nnn(-c2ccccc2)c1C1=CN(C)CCC1 | 92.8% | 102% | 95.8% | 99.6% | 104% | 108% | 86.7% | 99.6% | 97.3% | 113% | 103% |  | 104% | 112% | 92.4% | 98.2% | 95.2% | 99.4% | 120% |
| COc1ccc(OC)c(/C=C2\COc3ccc(O)c(O)c3C2=O)c1 | 48.9% | 85.2% | 54.3% | 30.2% | 4.53% (active) | 56.7% | -33.4% (active) | 48.1% | 22.4% | 95.3% | 3.87% (active) | 5.87% (active) | -5.32% (active) | 9.33% (active) | 15.9% | 78.4% | -23.1% (active) | 49.4% |  |
| CC(=O)NCC(=O)Nc1ccc(-c2nnc3ccccn23)nc1.CC(=O)NCC(=O)Nc1ccc(-c2nnc3ccccn23)nc1.[Pt+2] | 99.4% | 110% | 112% | 101% | 99.6% | 119% | 83.6% | 85% | 107% | 111% | 109% |  | 105% | 104% | 109% | 117% | 110% | 78.7% | 117% |
| Cn1cc(-c2ccc3ncc(-c4ccc(CC(=O)Nc5cc(C(C)(C)C)nn5C)cc4)cc3c2)cn1 | 7.05% [30 µM] (active) | 11.5% [30 µM] | 15% [30 µM] | 17.6% [30 µM] | 8.3% [30 µM] (active) | 31.6% [30 µM] | -2.49% [30 µM] (active) | 17.8% [30 µM] | 39.6% [30 µM] | 5.26% [30 µM] (active) | 18.1% [30 µM] | 7% [30 µM] (active) | -0.381% [30 µM] (active) | 36% [30 µM] | 25.3% [30 µM] | 12.2% [30 µM] | 19.3% [30 µM] | 7.37% [30 µM] (active) |  |
| COC1=CC(c2ccc[nH]2)=N/C1=C\c1[nH]c(C)c(C(=O)OCCn2cc(CCC[C@@H]3Cc4cc(O)ccc4C4CC[C@]5(C)[C@@H](O)CC[C@H]5C43)nn2)c1C (some centres undefined) | 80.8% | 85.7% | 82% | 88.6% | 53.3% | 67.8% | 92.1% | 82.2% | 62.5% | 80.5% | 50.1% | 51.9% | 131% |  | 69.9% | 96.1% | 64.2% | 96.4% | 60.1% |
| Cn1ccc(Cc2cnc(N)s2)n1 | 101% | 98.8% | 102% | 100% | 106% | 98.1% | 84.3% | 84.3% | 101% | 105% | 110% |  | 100% | 104% | 100% | 107% | 99.5% | 81.7% | 107% |
| COc1cc2oc(-c3cccc(C(=O)Nc4ccc(C)cc4)c3)cc(=O)c2c(OC)c1OC | 44.6% | 62.5% | 51.1% | 22.1% | 24.9% | 22% | 6.72% (active) | 33.8% | 22.1% | 1.73% (active) | 48.2% | 28% | 27.3% |  | 57.7% | -47% (active) | 45.8% | 29.9% | -7.43% (active) |
